These results are taken from the supplement of paper PMC11417369.

± gives the standard deviation of the averaged measurements. Whole data set: some 25,000 sequences, median “ln(normalized median fluorescence intensity)” near 10, cut for the highest 2% near 12. This is one part of a sample in which the highest values are shown more often than they occur.

This test deals with PfAP2-G AP2 domain (GST-tagged). The test can be described thus: gcPBM binding intensity (ln(normalized median fluorescence intensity)); higher = stronger DNA binding. Summed up: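 The highest Masliner-normalised natural-log median intensity across replicate spots of either probe orientation is reported as binding intensity. GST-tagged P. falciparum DNA-binding domains expressed in E. coli were applied for 1 h to an Agilent 4 × 180k array of primer-extended double-stranded 36-bp intergenic genomic probes plus negative controls, and bound protein was detected with Alexa488 anti-GST antibody and scanned at 488 nm.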
Regarding “TATTATATATATAGGTGTACGCATTTGTCCTTTATA [XGTACX_site1385]”, the “gcPBM binding intensity (ln)” value came out at 11.7 ± 1.1. The value for “TTTTATTATTAAACATGTACCCATATTATTGTTATG [XGTACX_site5563]” was 11.2 ± 0.56; that for “CAAGGAACCAGACACACACACATAAATGTATATATA [CACACA_site752]” was 10.1 ± 0.18. As for “CCAAAAAATATATGTAGTACTACATTATTAAATATG [XGTACX_site5128]”, the figure is 11.6 ± 0.83; as for “ATATATTATTTCTAGTGTACATACCCATATATAATA [XGTACX_site8902]”, 11.2 ± 0.69. The value for “TATACATAAAACAGTTCACACATTGTATGAATATAT [CACACA_site4751]” was 9.855 ± 0.035. Turning to “AGATAAGATATATACACACACATAAATACGTACAAA [CACACA_site6639]”, the “gcPBM binding intensity (ln)” value turned out to be 11.6 ± 0.78.

In the case of “ATAATTAACAAATACACACACACACGCCCACAAAAA [CACACA_site6389]”, the “gcPBM binding intensity (ln)” value amounted to 10.9 ± 0.54. Consider “CATACATACATACATACATGCATACATACATACATA [TGCATGCA_site218]”, for which the “gcPBM binding intensity (ln)” value came to 10.5 ± 0.47.

Take “ATTTATGAAAAGTAAAGTACACACAGGAAAAAAAAA [XGTACX_site3564]”: the “gcPBM binding intensity (ln)” value is 11.4 ± 0.72. The value for “GTTATAAAATATGGCACACAAAATGTAAGTAAATGA [CACACA_site1458]” was 10.5 ± 0.2; that for “AATGTACACGCACCCACACACAAACAAATATAAATA [CACACA_site7319]” was 11.4 ± 1; that for “TATTTTTTTTTTTAATGTACAAACAAATTATGTTGG [XGTACX_site2873]” was 10.8 ± 0.57. As for “TTTATTTATTTTTGTTGTACACTTGTATATATTATT [XGTACX_site6486]”, the figure is 11.4 ± 0.8; as for “GATAAAATATGTTGCCGTACATATTCATATACTTAA [XGTACX_site4776]”, 11 ± 0.62. As for “GTTTATGTATTATTATGTACGTATCATAATATATAT [XGTACX_site2385]”, the figure is 11.5 ± 0.82; as for “TTTTTCTTACATGAGTGTACACACTTTTTTTCAGAA [XGTACX_site138]”, 11.7 ± 0.83.

With “TTCCTTTGTCCTAACTGTACTCAAATTTATTAGTGG [XGTACX_site226]”, the “gcPBM binding intensity (ln)” value is 11.8 ± 0.75.

“ATATTTTCTAATCAATGTACTTATTCTACACATTAA [XGTACX_site5774]”: the “gcPBM binding intensity (ln)” value amounted to 11.3 ± 0.92. As for “AATTTTTATTTGTACACACATACATATATATTATAT [CACACA_site993]”, the figure is 11.4 ± 0.83. Turning to “ATTTTTATTTTTTTTGTGCACATTTTCATTTTCTAT [GTGCAC_site9580]”, the “gcPBM binding intensity (ln)” value worked out at 10.54 ± 0.085. The value for “ATATGTATTAAGTGTACACATATAATGGGTTTTCTT [CACACA_site5328]” was 11.6 ± 0.73; that for “ATGTGATATAAGTACACACACATATGTATATAGAAT [CACACA_site1823]” was 11.5 ± 1.1. As for “AAACGATTAATGTGTACACACATAGTTATAAACATA [CACACA_site7073]”, the “gcPBM binding intensity (ln)” value amounted to 11.7 ± 1.2. Turning to “TATAAAAGGTAAGAGTGTACAAGTAAAAAATTTTTA [XGTACX_site771]”, the “gcPBM binding intensity (ln)” value was 11.2 ± 0.7. As for “TTTTTATTTATATGATACTTATATATATATATATAT [CACACA_negctrl_site462]”, the figure is 10.2 ± 0.35; as for “ATTAAGTTCAAATGTAGTACGTGTAAAAAAAAAAAA [XGTACX_site1578]”, 11.4 ± 0.83; as for “TAATTTATGACACGCGCACACATATATATATAGTAA [CACACA_site4249]”, 10.6 ± 0.42.

For TTTACATTTTAGGAAGTGCATATAATAAATACTATC, the “gcPBM binding intensity (ln)” value amounted to 10.1 ± 0.2.

As to “CTTTATAATATTTGTTGTACACAAATATAACATATT [XGTACX_site709]”, the “gcPBM binding intensity (ln)” value is 11.6 ± 1.1. In the case of “CTTTATATATAGTGTACACATTAAACAAATCTCAAT [CACACA_site5845]”, the “gcPBM binding intensity (ln)” value is 11.6 ± 1.

For “AAGAATATTAATATAAATAAGTAAATAAATAAATAA [CACACA_negctrl_site417]”, the “gcPBM binding intensity (ln)” value worked out at 9.78 ± 0.11.

“AGATATATATTTTATTGTACACATTAAAGTATAAAA [XGTACX_site7194]”: the “gcPBM binding intensity (ln)” value amounted to 11.5 ± 1.1. For the sequence “TTTTTGTATTCTACCTTAACAATCTTAAAGATTTTT [CACACA_negctrl_site1157]”, the “gcPBM binding intensity (ln)” value is 9.97 ± 0.11. The value for “GTAAATAATAAACACCGTACATGGTATAATTCAATG [XGTACX_site3655]” was 10.7 ± 0.33; that for “AAAAAAAAAAAAAAAAAAAAAAAAAAAAATAAAAAA [CACACA_negctrl_site59]” was 11 ± 0.47. For “ACATATTTTATTTTTTGTACACATATATTATTTTTT [XGTACX_site6528]”, the “gcPBM binding intensity (ln)” value worked out at 11.3 ± 0.66. As for “TTGTGAAATAAAATTTGTACACACATATATATATAT [XGTACX_site1078]”, the figure is 11.2 ± 0.86; as for “AATTAAAATAGTAATACACACTTCATAGGAAATGAT [CACACA_site5045]”, 9.83 ± 0.014; as for “TTAATATTTTGATGTGTACACATTAAAATAGTTTTA [CACACA_site5712]”, 11.8 ± 0.89. As for “AGAGTATATATATATGCATGCATATCTCATATTTAT [TGCATGCA_site509]”, the figure is 9.71 ± 0.13; as for “ATATTATACCCGTGTACACATTATAACCATATATAA [CACACA_site5933]”, 11.7 ± 0.82; as for “TGGTGATATACGAAATGTACGCAAATCACAAAATAA [XGTACX_site8836]”, 11.5 ± 0.98. As for “ACGGATTAAAAAATGTGTACGCACAAAAAAAAAAAT [XGTACX_site8259]”, the figure is 11.7 ± 0.97; as for “TTTGATGGTACACGTACACACCTTGCAAATATTTTT [CACACA_site4645]”, 11.8 ± 1. For “CGCATGCAATGTTAATGTACATATATATATATATGT [XGTACX_site3316]”, the “gcPBM binding intensity (ln)” value worked out at 11.7 ± 0.64. As for “ATTCATTTTTTGGGGGGTACACCCTTTTAAACATTT [XGTACX_site4797]”, the figure is 11.8 ± 1.3; as for “ATTATTAAAATGATATGTACGCACATAATATACATA [XGTACX_site3236]”, 11.6 ± 0.94. With “TTTTTTTTTTTTAGAGTACACACTTTTTTACATTTA [CACACA_site3836]”, the “gcPBM binding intensity (ln)” value was 11.4 ± 0.83. As for “AAAATCTAGGTATTTATACACACTAATATAATATAC [CACACA_site8108]”, the “gcPBM binding intensity (ln)” value amounted to 10.2 ± 0.28.

On to “TTTATGGAATAATCACGTACACACAAGAAAAAAAAA [XGTACX_site985]”, for which the “gcPBM binding intensity (ln)” value came out at 11.4 ± 0.91. The value for “GGTCTTATTTTTAGTAGTACAAATATAATATACATA [XGTACX_site6483]” was 11.4 ± 0.83; that for “TTATGTTCTTTAAAACCACACACCCCCCAACCCCCC [CACACA_site8742]” was 11.6 ± 0.87; that for “ATGCGTTTAGCAAAAAGTACATATATATATAATATT [XGTACX_site1928]” was 11.2 ± 0.73. The value for “ATAATAAGAAAAAAAAAAAAAAAAAAAAAAAAAAAA [TGCATGCA_negctrl_site377]” was 9.59 ± 0.58. As for “GTTTTAAAACAAATATGTACACATAATATAGGAAAG [XGTACX_site1803]”, the figure is 11.7 ± 0.82. Consider “AGGCACGTGTTATATACACACATAATCAAATAAACT [CACACA_site7852]”, for which the “gcPBM binding intensity (ln)” value came to 10 ± 0.11.
